PubChem BioAssay AID1159580 (chemical genetic matrix, 2015)
Several values for one entry are separate records, joined by “and”; a condition that tells them apart may be missing. Equal values may be shown once. The campaign covered roughly 5,500 compounds. About 2,000 (36%) were called active. About 18% were inconclusive and are not listed. Cut-off read from the data, not from the text of the source: active = normalized growth mostly below about 0.91 (no sharp cut-off); inconclusive = no clear call, values can overlap the other calls; inactive = mostly above about 0.92. Some of the results follow.

Assay: chemical genetic growth profiling, strain panel (AID 1159580);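 note: tested at 20 µM; growth read once vehicle control cultures reached saturation at 30 °C; 1 = growth at the plate median or of vehicle wells; lower values mean less growth of the strain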
Details: growth OD

Measured: normalized growth

Cc1c(NC(C)C)c(=O)n(-c2ccccc2)n1C
inactive: S. cerevisiae deletion strains, locus YAL013W, strain DEP1, hits give low values 1 | S. cerevisiae deletion strains, locus YBR021W, strain FUR4, hits give low values 0.994 | S. cerevisiae deletion strains, locus YBR229C, strain ROT2, hits give low values 0.989 | S. cerevisiae deletion strains, locus YCL029C, strain bik1, hits give low values 0.983 | S. cerevisiae deletion strains, locus YDL035C, strain GPR1, hits give low values 1.02 | S. cerevisiae deletion strains, locus YDL074C, strain BRE1, hits give low values 0.987 | S. cerevisiae deletion strains, locus YDL101C, strain DUN1, hits give low values 0.985 | S. cerevisiae deletion strains, locus YDL134C, strain PPH21, hits give low values 0.996 | S. cerevisiae deletion strains, locus YDL185W, strain tfp1, hits give low values 0.984 | S. cerevisiae deletion strains, locus YDL192W, strain arf1, hits give low values 0.995 | S. cerevisiae deletion strains, locus YDR101C, strain arx1, hits give low values 0.984 | S. cerevisiae deletion strains, locus YDR150W, strain NUM1, hits give low values 1 | S. cerevisiae deletion strains, locus YDR162C, strain NBP2, hits give low values 1.01 | S. cerevisiae deletion strains, locus YDR318W, strain mcm21, hits give low values 0.98 | S. cerevisiae deletion strains, locus YDR388W, hits give low values 0.974 | S. cerevisiae deletion strains, locus YDR502C, strain sam2, hits give low values 1 | S. cerevisiae deletion strains, locus YEL061C, strain CIN8, hits give low values 1 | S. cerevisiae deletion strains, locus YER110C, hits give low values 0.984 | S. cerevisiae deletion strains, locus YER155C, strain BEM2, hits give low values 0.99 | S. cerevisiae deletion strains, locus YER167W, strain BCK2, hits give low values 1 | S. cerevisiae deletion strains, locus YGL078C, strain dbp3, hits give low values 0.995 | S. cerevisiae deletion strains, locus YGL086W, strain mad1, hits give low values 1 | S. cerevisiae deletion strains, locus YGL248W, strain PDE1, hits give low values 1 | S. cerevisiae deletion strains, locus YGR078C, strain PAC10, hits give low values 0.987 | S. cerevisiae deletion strains, locus YGR135W, strain pre9, hits give low values 0.983 | S. cerevisiae deletion strains, locus YGR229C, strain SMI1, hits give low values 0.998 | S. cerevisiae deletion strains, locus YGR252W, strain gcn5, hits give low values 1.09 | S. cerevisiae deletion strains, locus YHR030C, strain SLT2, hits give low values 0.998 and 1.03 | S. cerevisiae deletion strains, locus YHR079C, strain IRE1 (second series), hits give low values 0.98 | S. cerevisiae deletion strains, locus YHR079C, strain IRE1, hits give low values 1.03 | S. cerevisiae deletion strains, locus YHR094C, strain hxt1, hits give low values 0.98 | S. cerevisiae deletion strains, locus YHR129C, strain ARP1, hits give low values 0.991 | S. cerevisiae deletion strains, locus YHR200W, strain rpn10, hits give low values 0.981 | S. cerevisiae deletion strains, locus YIL066C, strain RNR3, hits give low values 0.998 | S. cerevisiae deletion strains, locus YIL073C, strain SPO22, hits give low values 1 | S. cerevisiae deletion strains, locus YIL125W, strain kgd1, hits give low values 0.99 | S. cerevisiae deletion strains, locus YIR030C, strain dcg1, hits give low values 0.986 | S. cerevisiae deletion strains, locus YJL095W, strain BCK1, hits give low values 0.99 and 1.03 | S. cerevisiae deletion strains, locus YJL134W, strain LCB3, hits give low values 0.998 | S. cerevisiae deletion strains, locus YJL168C, strain set2, hits give low values 0.98 | S. cerevisiae deletion strains, locus YJL187C, strain SWE1 (second series), hits give low values 0.984 | S. cerevisiae deletion strains, locus YJR043C, strain POL32, hits give low values 1 | S. cerevisiae deletion strains, locus YJR066W, strain TOR1, hits give low values 0.962 | S. cerevisiae deletion strains, locus YJR075W, strain HOC1, hits give low values 0.994 | S. cerevisiae deletion strains, locus YKL009W, strain mrt4, hits give low values 0.999 | S. cerevisiae deletion strains, locus YKL068W, hits give low values 0.989 | S. cerevisiae deletion strains, locus YKL085W, strain MDH1 (second series), hits give low values 1 | S. cerevisiae deletion strains, locus YKL085W, strain MDH1, hits give low values 1 | S. cerevisiae deletion strains, locus YKL190W, strain CNB1, hits give low values 1 | S. cerevisiae deletion strains, locus YKR001C, strain vps1, hits give low values 0.992 | S. cerevisiae deletion strains, locus YLR039C, strain RIC1, hits give low values 1.05 | S. cerevisiae deletion strains, locus YLR058C, strain SHM2, hits give low values 0.988 | S. cerevisiae deletion strains, locus YLR102C, strain apc9, hits give low values 0.98 | S. cerevisiae deletion strains, locus YLR113W, strain HOG1, hits give low values 1.05 | S. cerevisiae deletion strains, locus YLR262C, strain YPT6, hits give low values 1.01 | S. cerevisiae deletion strains, locus YLR268W, strain sec22, hits give low values 0.925 | S. cerevisiae deletion strains, locus YLR330W, strain CHS5, hits give low values 1.01 | S. cerevisiae deletion strains, locus YLR342W, strain FKS1 (second series), hits give low values 1.04 | S. cerevisiae deletion strains, locus YLR371W, strain rom2, hits give low values 0.974 | S. cerevisiae deletion strains, locus YLR418C, strain cdc73, hits give low values 0.957 | S. cerevisiae deletion strains, locus YML016C, strain PPZ1, hits give low values 0.988 | S. cerevisiae deletion strains, locus YML032C, strain rad52, hits give low values 0.964 | S. cerevisiae deletion strains, locus YML124C, strain tub3, hits give low values 0.985 | S. cerevisiae deletion strains, locus YMR078C, strain ctf18, hits give low values 0.989 | S. cerevisiae deletion strains, locus YMR223W, strain ubp8, hits give low values 1.01 | S. cerevisiae deletion strains, locus YMR263W, strain SAP30, hits give low values 1 | S. cerevisiae deletion strains, locus YMR307W, strain GAS1, hits give low values 0.978 | S. cerevisiae deletion strains, locus YNL067W, strain RPL9B, hits give low values 0.986 | S. cerevisiae deletion strains, locus YNL128W, strain TEP1, hits give low values 1 | S. cerevisiae deletion strains, locus YNL153C, strain GIM3, hits give low values 0.986 | S. cerevisiae deletion strains, locus YNL183C, strain NPR1, hits give low values 0.974 | S. cerevisiae deletion strains, locus YNL233W, strain BNI4, hits give low values 0.986 | S. cerevisiae deletion strains, locus YNL250W, strain rad50, hits give low values 0.977 | S. cerevisiae deletion strains, locus YNL271C, strain bni1, hits give low values 0.986 | S. cerevisiae deletion strains, locus YNL298W, strain CLA4, hits give low values 0.971 | S. cerevisiae deletion strains, locus YNL307C, strain MCK1, hits give low values 0.982 | S. cerevisiae deletion strains, locus YNL322C, strain KRE1, hits give low values 0.993 | S. cerevisiae deletion strains, locus YNR052C, strain pop2, hits give low values 0.991 | S. cerevisiae deletion strains, locus YOL006C, strain TOP1, hits give low values 0.927 | S. cerevisiae deletion strains, locus YOL012C, strain htz1 1.17 | S. cerevisiae deletion strains, locus YOL147C, strain pex11, hits give low values 0.991 | S. cerevisiae deletion strains, locus YOR061W, strain CKA2, hits give low values 0.997 | S. cerevisiae deletion strains, locus YOR069W, strain VPS5, hits give low values 0.988 | S. cerevisiae deletion strains, locus YOR136W, strain idh2, hits give low values 0.971 | S. cerevisiae deletion strains, locus YOR144C, strain elg1, hits give low values 0.97 | S. cerevisiae deletion strains, locus YOR184W, strain ser1, hits give low values 0.985 | S. cerevisiae deletion strains, locus YOR231W, strain MKK1, hits give low values 1.04 | S. cerevisiae deletion strains, locus YOR316C, strain cot1, hits give low values 0.982 | S. cerevisiae deletion strains, locus YPL055C, strain LGE1, hits give low values 1.01 | S. cerevisiae deletion strains, locus YPL241C, strain CIN2, hits give low values 1 | S. cerevisiae deletion strains, locus YPL256C, strain CLN2, hits give low values 1.09 | S. cerevisiae deletion strains, locus YPR119W, strain clb2, hits give low values 0.982 | S. cerevisiae deletion strains, locus YPR141C, strain kar3, hits give low values 0.975 | S. cerevisiae deletion strains, locus YPR163C, strain tif3, hits give low values 0.982 | S. cerevisiae deletion strains, locus YPR167C, strain met16, hits give low values 0.971 | S. cerevisiae deletion strains, strain wtn01, hits give low values 0.971 | S. cerevisiae strains, strain wild type, hits give low values 0.995
